Hit rate of the full screen: of about 5,500 compounds, about 2,000 (36%) were called active. Not shown: some 18% with an inconclusive outcome. Cut-off read from the data, not from the text of the source: active = normalized growth mostly below about 0.91 (no sharp cut-off); inconclusive = no clear call, values can overlap the other calls; inactive = mostly above about 0.92. This is one part of the list.
Assay: chemical genetic growth profiling, strain panel (AID 1159580);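 note: tested at 20 µM; growth read once vehicle control cultures reached saturation at 30 °C; 1 = growth at the plate median or of vehicle wells; lower values mean less growth of the strain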
Conditions: growth OD

Measured: normalized growth

CCCC(=O)O[C@]1(C(=O)CO)CCC2[C@@H]3CCC4=CC(=O)CC[C@]4(C)C3[C@@H](O)C[C@@]21C (stereo not given in full)
inactive: S. cerevisiae deletion strains, locus YJR066W, strain TOR1, active compounds read low 0.99 | S. cerevisiae deletion strains, locus YKL009W, strain mrt4, active compounds read low 0.958 | S. cerevisiae deletion strains, locus YKL068W, active compounds read low 1.02 | S. cerevisiae deletion strains, locus YKL085W, strain MDH1 (second series), active compounds read low 1.01 | S. cerevisiae deletion strains, locus YKL085W, strain MDH1, active compounds read low 1.01 | S. cerevisiae deletion strains, locus YKL160W, strain elf1, active compounds read low 1.01 | S. cerevisiae deletion strains, locus YKL190W, strain CNB1, active compounds read low 1 | S. cerevisiae deletion strains, locus YKR001C, strain vps1, active compounds read low 0.982 | S. cerevisiae deletion strains, locus YKR026C, strain gcn3, active compounds read low 1.01 | S. cerevisiae deletion strains, locus YKR091W, strain srl3, active compounds read low 1 | S. cerevisiae deletion strains, locus YLL001W, strain dnm1, active compounds read low 1.01 | S. cerevisiae deletion strains, locus YLL026W, active compounds read low 1 | S. cerevisiae deletion strains, locus YLL041C, strain sdh2, active compounds read low 1 | S. cerevisiae deletion strains, locus YLR027C, strain aat2, active compounds read low 1 | S. cerevisiae deletion strains, locus YLR039C, strain RIC1, active compounds read low 0.988 | S. cerevisiae deletion strains, locus YLR058C, strain SHM2, active compounds read low 1.01 | S. cerevisiae deletion strains, locus YLR102C, strain apc9, active compounds read low 0.985 | S. cerevisiae deletion strains, locus YLR113W, strain HOG1, active compounds read low 1.07 | S. cerevisiae deletion strains, locus YLR221C, strain rsa3, active compounds read low 1.01 | S. cerevisiae deletion strains, locus YLR258W, strain gsy2, active compounds read low 1.01 | S. cerevisiae deletion strains, locus YLR262C, strain YPT6 (second series), active compounds read low 1.01 | S. cerevisiae deletion strains, locus YLR262C, strain YPT6, active compounds read low 1.01 | S. cerevisiae deletion strains, locus YLR268W, strain sec22, active compounds read low 0.988 | S. cerevisiae deletion strains, locus YLR320W, strain mms22, active compounds read low 1.02 | S. cerevisiae deletion strains, locus YLR330W, strain CHS5, active compounds read low 1.01 | S. cerevisiae deletion strains, locus YLR342W, strain FKS1 (second series), active compounds read low 0.996 | S. cerevisiae deletion strains, locus YLR342W, strain FKS1, active compounds read low 1.02 | S. cerevisiae deletion strains, locus YLR357W, strain rsc2, active compounds read low 1 | S. cerevisiae deletion strains, locus YLR370C, strain arc18, active compounds read low 1.01 | S. cerevisiae deletion strains, locus YLR371W, strain rom2, active compounds read low 0.996 | S. cerevisiae deletion strains, locus YLR384C, strain iki3, active compounds read low 1.01 | S. cerevisiae deletion strains, locus YLR418C, strain cdc73, active compounds read low 0.934 | S. cerevisiae deletion strains, locus YML016C, strain PPZ1, active compounds read low 1.01 | S. cerevisiae deletion strains, locus YML032C, strain rad52, active compounds read low 0.948 | S. cerevisiae deletion strains, locus YML120C, strain ndi1, active compounds read low 0.992 | S. cerevisiae deletion strains, locus YML124C, strain tub3, active compounds read low 0.996 | S. cerevisiae deletion strains, locus YMR058W, strain fet3, active compounds read low 1.01 | S. cerevisiae deletion strains, locus YMR078C, strain ctf18, active compounds read low 0.984 | S. cerevisiae deletion strains, locus YMR125W, strain sto1, active compounds read low 1.02 | S. cerevisiae deletion strains, locus YMR129W, active compounds read low 1.01 | S. cerevisiae deletion strains, locus YMR205C, strain PFK2, active compounds read low 1.02 | S. cerevisiae deletion strains, locus YMR223W, strain ubp8, active compounds read low 0.951 | S. cerevisiae deletion strains, locus YMR231W, strain pep5, active compounds read low 1.01 | S. cerevisiae deletion strains, locus YMR263W, strain SAP30, active compounds read low 1.01 | S. cerevisiae deletion strains, locus YMR307W, strain GAS1, active compounds read low 0.999 | S. cerevisiae deletion strains, locus YNL067W, strain RPL9B, active compounds read low 1.01 | S. cerevisiae deletion strains, locus YNL071W, strain lat1, active compounds read low 1 | S. cerevisiae deletion strains, locus YNL128W, strain TEP1, active compounds read low 0.994 | S. cerevisiae deletion strains, locus YNL153C, strain GIM3, active compounds read low 1.02 | S. cerevisiae deletion strains, locus YNL183C, strain NPR1, active compounds read low 0.995 | S. cerevisiae deletion strains, locus YNL209W, strain ssb2, active compounds read low 1 | S. cerevisiae deletion strains, locus YNL233W, strain BNI4, active compounds read low 1.02 | S. cerevisiae deletion strains, locus YNL248C, strain rpa49, active compounds read low 1.02 | S. cerevisiae deletion strains, locus YNL250W, strain rad50, active compounds read low 0.983 | S. cerevisiae deletion strains, locus YNL271C, strain bni1, active compounds read low 0.992 | S. cerevisiae deletion strains, locus YNL298W, strain CLA4, active compounds read low 0.972 | S. cerevisiae deletion strains, locus YNL307C, strain MCK1, active compounds read low 0.982 | S. cerevisiae deletion strains, locus YNL322C, strain KRE1 (second series), active compounds read low 1.01 | S. cerevisiae deletion strains, locus YNR049C, strain mso1, active compounds read low 1.01 | S. cerevisiae deletion strains, locus YNR052C, strain pop2, active compounds read low 0.975 | S. cerevisiae deletion strains, locus YOL006C, strain TOP1, active compounds read low 1.06 | S. cerevisiae deletion strains, locus YOL012C, strain htz1 1.05 | S. cerevisiae deletion strains, locus YOL147C, strain pex11, active compounds read low 0.982 | S. cerevisiae deletion strains, locus YOR001W, strain rrp6, active compounds read low 1.02 | S. cerevisiae deletion strains, locus YOR061W, strain CKA2, active compounds read low 1.01 | S. cerevisiae deletion strains, locus YOR069W, strain VPS5, active compounds read low 1 | S. cerevisiae deletion strains, locus YOR070C, strain gyp1, active compounds read low 1 | S. cerevisiae deletion strains, locus YOR080W, strain dia2, active compounds read low 0.997 | S. cerevisiae deletion strains, locus YOR083W, strain WHI5, active compounds read low 1 | S. cerevisiae deletion strains, locus YOR106W, strain vam3, active compounds read low 1 | S. cerevisiae deletion strains, locus YOR136W, strain idh2, active compounds read low 0.983 | S. cerevisiae deletion strains, locus YOR144C, strain elg1, active compounds read low 0.977 | S. cerevisiae deletion strains, locus YOR184W, strain ser1, active compounds read low 0.963 | S. cerevisiae deletion strains, locus YOR231W, strain MKK1, active compounds read low 1.09 | S. cerevisiae deletion strains, locus YOR265W, strain rbl2, active compounds read low 1 | S. cerevisiae deletion strains, locus YOR270C, strain vph1, active compounds read low 1.01 | S. cerevisiae deletion strains, locus YOR290C, strain snf2, active compounds read low 1 | S. cerevisiae deletion strains, locus YOR316C, strain cot1, active compounds read low 0.994 | S. cerevisiae deletion strains, locus YPL051W, strain arl3, active compounds read low 1 | S. cerevisiae deletion strains, locus YPL055C, strain LGE1, active compounds read low 1.04 | S. cerevisiae deletion strains, locus YPL078C, strain atp4, active compounds read low 1.01 | S. cerevisiae deletion strains, locus YPL106C, strain sse1, active compounds read low 1.02 | S. cerevisiae deletion strains, locus YPL240C, strain hsp82, active compounds read low 1 | S. cerevisiae deletion strains, locus YPL256C, strain CLN2, active compounds read low 1.05 | S. cerevisiae deletion strains, locus YPR119W, strain clb2, active compounds read low 0.993 | S. cerevisiae deletion strains, locus YPR141C, strain kar3, active compounds read low 1.01 | S. cerevisiae deletion strains, locus YPR163C, strain tif3, active compounds read low 1.01 | S. cerevisiae deletion strains, locus YPR167C, strain met16, active compounds read low 0.99 | S. cerevisiae deletion strains, strain wtn01, active compounds read low 0.961 | S. cerevisiae strains, strain wild type, active compounds read low 1.01
